Assay outcomes: PubChem, The Scripps Research Institute Molecular Screening Center
Sampled rows, rich in hits. Any-hit rate of the full collection: about 2.2%.
CHRM1 antagonist: antagonists of human M1 muscarinic receptor | 1.3% of 360,000 active | CHO-K1 hM1, Fluo-8 calcium fluorescence, ACh EC80 antagonist | inhibition, % at 3 µM | P11229 | AID 588852;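 active = percent inhibition above its own plate's cutoff, namely the mean of that plate's compound wells plus 3 SD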;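 also: peak over basal fluorescence ratio during 140 s after agonist addition; 0% = ACh EC80 plus DMSO and 100% = DMSO alone without agonist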
M4 antag: antagonists of human muscarinic M4 receptor (CHRM4). P08173. CHO-hM4 cells, ACh EC80, Fluo-8 calcium fluorescence. inhibition, % at 3 µM. 0.73% of 360,000 active. AID 624125;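 active = inhibition above its plate's cutoff, the mean inhibition of sample wells plus 3 SD, cut at about 27% in these data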;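 also: 0% = acetylcholine EC80 with DMSO and 100% = DMSO without agonist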
Target sequence (P08173 whole entry, looked up): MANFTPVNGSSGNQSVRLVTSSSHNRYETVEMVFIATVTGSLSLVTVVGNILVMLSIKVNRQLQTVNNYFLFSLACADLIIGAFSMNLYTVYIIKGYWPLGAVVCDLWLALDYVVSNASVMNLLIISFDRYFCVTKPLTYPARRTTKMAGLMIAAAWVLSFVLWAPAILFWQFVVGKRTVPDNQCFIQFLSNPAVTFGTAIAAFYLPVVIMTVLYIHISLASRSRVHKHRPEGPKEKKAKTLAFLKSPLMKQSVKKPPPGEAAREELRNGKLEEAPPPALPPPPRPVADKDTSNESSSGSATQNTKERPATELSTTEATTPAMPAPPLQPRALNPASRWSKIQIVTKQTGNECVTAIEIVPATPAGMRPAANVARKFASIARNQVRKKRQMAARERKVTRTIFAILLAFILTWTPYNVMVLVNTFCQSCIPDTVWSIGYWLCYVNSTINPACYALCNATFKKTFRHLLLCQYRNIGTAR
CHRM1 agonist: human M1 muscarinic receptor agonism. CHO-K1 hM1, Fluo-8 calcium fluorescence, agonist mode; 0% DMSO, 100% acetylcholine EC100. 0.33% of 360,000 active. activation, % at 3 µM. P11229;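 active = activation above the run's mean compound activation plus 3 SD, cut at about 16% in these data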;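 also: peak over basal fluorescence ratio within a 140 s kinetic read after compound addition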
M1 PAM: positive allosteric modulators of human M1 muscarinic receptor | P11229 | CHO-K1 hM1, Fluo-8 calcium fluorescence, ACh EC20; 0% = ACh EC20, 100% = maximal ACh | activation, % at 3 µM | 0.088% of 360,000 active; in the data active = activation above about 19%, passing the limit was not always enough
M4 PAM: CHRM4 positive allosteric modulation | P08173 | CHO-K1 hM4/Gqi5, Fluo-8 calcium fluorescence, ACh EC20; 0% = ACh EC20, 100% = maximal ACh | activation, % at 3 µM | 0.4% of 360,000 active;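 active = activation above its plate's cutoff, the mean activation of sample wells plus 3 SD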
M4 ag: agonists of human muscarinic M4 receptor (CHRM4); P08173; activation, % at 3 µM; 0.14% of 360,000 active; CHO-K1 hM4/Gqi5, Fluo-8 calcium fluorescence; vehicle 0%, full acetylcholine response 100%; AID 624127;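 active = activation above the run mean over all test wells plus 3 SD, cut at about 32% in these data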;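 also: peak over basal fluorescence ratio per well then scaled between controls; 0% = DMSO wells and 100% = acetylcholine at EC100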
Active calls of the source: *.

SMILES	CHRM1 antagonist	M4 antag	CHRM1 agonist	M1 PAM	M4 PAM	M4 ag
CCN1CCN(c2ncnc3sc(C)c(-c4ccccc4)c23)CC1	29.0*	-14.1	-10.7	-16.4	5.5	1.8
CCn1ncc(CN2CCCC(C(=O)Nc3cccc(-c4cc5ccccc5[nH]4)c3)C2)c1C (stereo not given)	25.1*	4.8	-2.0	-9.3	-1.9	12.5
CCN1CCN(C(=O)N(c2ccccc2)c2ccccc2)CC1	42.4*	0.9	-9.4	-21.0	-8.7	0.3
COC(=O)c1cc(S(=O)(=O)N2CCOCC2)ccc1Sc1ccccc1N	-6.3	-0.5	3.9	20.4	22.1*	1.9
CS(=O)(=O)Nc1ccc(-c2cccc3nccn23)cc1	24.1*	14.0	-2.5	-12.1	-3.5	0.0
CC(C)c1ccc(C2NC(=S)NC3=C2C(=O)CCC3)cc1 (stereo not given)	23.8	26.8*	-10.5	-23.3	-31.4	0.2
C=CCn1c(O)c(C2=c3ccccc3=NC2=O)c2ccccc21	-8.1	49.8*	0.5	8.0	-13.3	12.1
O=C(CNC(=O)c1ccncc1)N/N=C/c1cc(Br)ccc1OCc1ccccc1	-0.9	-0.5	-1.6	2.1	-12.2	8.0
O=C(CN1C(=O)C2C3C=CC(C4CC34)C2C1=O)OCC(=O)c1ccccc1 (stereo not given)	-5.1	6.3	-3.2	7.2	-7.9	1.6
Cc1c(S(=O)(=O)Nc2ccc(Br)cc2)c(=O)n(C)c(=O)n1C	30.2*	17.5	-4.1	-15.0	-9.5	20.2
CCc1ccc(NS(=O)(=O)c2c(C)noc2C)cc1	39.9*	18.4	-5.3	-22.2	-10.9	-0.1
O=C(CCc1ccccc1)NNC(=O)C12CC3CC(CC(C3)C1)C2	-4.7	-3.4	-3.2	9.4	2.4	0.1
C=CCn1c(SCc2ccc(C#N)cc2)nnc1-c1cccc(Cl)c1	-30.4	-20.5	-6.0	-7.8	-0.5	7.3
CCc1nc2ccc(C(=O)N3CCCC(C(N)=O)C3)cn2c1N(C)Cc1ccc(OC)cc1 (stereo not given)	38.9*	1.6	-9.9	-23.8	-9.5	0.6
C[C@H](CO)N1C[C@H](C)[C@@H](CN(C)S(=O)(=O)c2cccs2)Oc2ccc(NC(=O)Nc3ccc4c(c3)OCO4)cc2C1=O	40.9*	9.8	-10.6	-22.9	-0.9	0.8
CN(Cc1ccc(OC(F)F)cc1)C(=O)c1ccc(S(=O)(=O)N(C)c2ccccc2)cc1	21.1	8.2	-2.6	-12.9	-11.8	11.9
COc1ccc(-c2cc(C(N)=O)nc(N3CCCCCC3)n2)cc1	-2.4	-5.0	-2.9	7.6	27.8*	-0.8
C/C(=N\O)c1ccccc1C(=O)O	-15.2	-9.0	-3.4	7.7	5.7	0.2
CC1(C)c2ssc(=S)c2-c2ccccc2N1C(=O)CSC1=NCCS1	12.1	3.3	-3.5	-12.2	-12.0	-2.6
COCCn1cnnc1SCC(=O)Nc1cccc(S(=O)(=O)N(C)c2ccccc2)c1	-2.3	8.4	-7.3	9.1	-2.1	1.1
C#CCOCCOCCOCCNc1nc(N2CCOCC2)nc(N2CCN(C(=O)Cn3cc(CCCN=C(N)N)nn3)CC2)n1	1.8	-7.3	-6.7	-1.1	-2.1	1.8
Cn1cc(S(=O)(=O)N2CCc3ccccc32)cc1C(=O)NC(C)(C)C	31.6*	37.5*	4.1	-15.4	-12.1	23.9
CCOc1ccc(Oc2ccc(NC(=O)[C@@H](NC(N)=O)[C@@H](C)CC)cc2)cc1	0.0	6.6	-2.5	2.4	-13.5	-0.2
CC(C)(C)c1cc(Cl)ccc1OCCOCCN1CCCC1	2.5	6.2	-6.1	1.1	-6.7	14.8
COc1ccc(CNC(=O)[C@H](Cc2ccccc2)NC(=O)C2CCN(C(=O)[C@H](C)N)CC2)cc1	-7.0	0.9	0.5	12.2	-0.6	0.0
CC1(C)C2CC[C@]3(C)C(CC=C4[C@@H]5C[C@@](C)(CO)[C@@H](O)C[C@]5(C(=O)O)CC[C@]43C)[C@@]2(C)CC[C@@H]1O (stereo not given in full)	-12.8	-1.9	-1.5	11.1	5.5	1.4
O=C(O)Cc1cn(Cc2cccc(Cl)c2)c2ccccc12	-6.5	-2.3	3.4	11.5	25.9*	2.7
COc1ccc(OCc2nnc(SCC(=O)NCc3ccco3)o2)cc1	-13.0	-6.2	-1.3	6.1	8.3	1.2
